Test results published in ChEMBL document CHEMBL1961873, “Compounds: GSK PKIS; Assays: Nanosyn kinase panel” (2012).

Experiments:
[1] = system: Tyrosine-protein kinase ABL1 (Homo sapiens), P00519 [T315I]; conditions: at 1 µM
[2] = system: Tyrosine-protein kinase ABL1 (Homo sapiens), P00519 [Y253F]; conditions: at 0.1 µM
[3] = system: Tyrosine-protein kinase ABL1 (Homo sapiens), P00519 [Y253F]; conditions: at 1 µM
[4] = biological target: Tyrosine-protein kinase ABL1 (Homo sapiens) (UniProt P00519); conditions: at 0.1 µM
[5] = biological target: Tyrosine-protein kinase ABL1 (Homo sapiens) (UniProt P00519); conditions: at 1 µM
[6] = biological target: ALK tyrosine kinase receptor (Homo sapiens) (UniProt Q9UM73); conditions: at 0.1 µM
ALK tyrosine kinase receptor (Homo sapiens), sequence (Q9UM73 19-1620 limits assumed): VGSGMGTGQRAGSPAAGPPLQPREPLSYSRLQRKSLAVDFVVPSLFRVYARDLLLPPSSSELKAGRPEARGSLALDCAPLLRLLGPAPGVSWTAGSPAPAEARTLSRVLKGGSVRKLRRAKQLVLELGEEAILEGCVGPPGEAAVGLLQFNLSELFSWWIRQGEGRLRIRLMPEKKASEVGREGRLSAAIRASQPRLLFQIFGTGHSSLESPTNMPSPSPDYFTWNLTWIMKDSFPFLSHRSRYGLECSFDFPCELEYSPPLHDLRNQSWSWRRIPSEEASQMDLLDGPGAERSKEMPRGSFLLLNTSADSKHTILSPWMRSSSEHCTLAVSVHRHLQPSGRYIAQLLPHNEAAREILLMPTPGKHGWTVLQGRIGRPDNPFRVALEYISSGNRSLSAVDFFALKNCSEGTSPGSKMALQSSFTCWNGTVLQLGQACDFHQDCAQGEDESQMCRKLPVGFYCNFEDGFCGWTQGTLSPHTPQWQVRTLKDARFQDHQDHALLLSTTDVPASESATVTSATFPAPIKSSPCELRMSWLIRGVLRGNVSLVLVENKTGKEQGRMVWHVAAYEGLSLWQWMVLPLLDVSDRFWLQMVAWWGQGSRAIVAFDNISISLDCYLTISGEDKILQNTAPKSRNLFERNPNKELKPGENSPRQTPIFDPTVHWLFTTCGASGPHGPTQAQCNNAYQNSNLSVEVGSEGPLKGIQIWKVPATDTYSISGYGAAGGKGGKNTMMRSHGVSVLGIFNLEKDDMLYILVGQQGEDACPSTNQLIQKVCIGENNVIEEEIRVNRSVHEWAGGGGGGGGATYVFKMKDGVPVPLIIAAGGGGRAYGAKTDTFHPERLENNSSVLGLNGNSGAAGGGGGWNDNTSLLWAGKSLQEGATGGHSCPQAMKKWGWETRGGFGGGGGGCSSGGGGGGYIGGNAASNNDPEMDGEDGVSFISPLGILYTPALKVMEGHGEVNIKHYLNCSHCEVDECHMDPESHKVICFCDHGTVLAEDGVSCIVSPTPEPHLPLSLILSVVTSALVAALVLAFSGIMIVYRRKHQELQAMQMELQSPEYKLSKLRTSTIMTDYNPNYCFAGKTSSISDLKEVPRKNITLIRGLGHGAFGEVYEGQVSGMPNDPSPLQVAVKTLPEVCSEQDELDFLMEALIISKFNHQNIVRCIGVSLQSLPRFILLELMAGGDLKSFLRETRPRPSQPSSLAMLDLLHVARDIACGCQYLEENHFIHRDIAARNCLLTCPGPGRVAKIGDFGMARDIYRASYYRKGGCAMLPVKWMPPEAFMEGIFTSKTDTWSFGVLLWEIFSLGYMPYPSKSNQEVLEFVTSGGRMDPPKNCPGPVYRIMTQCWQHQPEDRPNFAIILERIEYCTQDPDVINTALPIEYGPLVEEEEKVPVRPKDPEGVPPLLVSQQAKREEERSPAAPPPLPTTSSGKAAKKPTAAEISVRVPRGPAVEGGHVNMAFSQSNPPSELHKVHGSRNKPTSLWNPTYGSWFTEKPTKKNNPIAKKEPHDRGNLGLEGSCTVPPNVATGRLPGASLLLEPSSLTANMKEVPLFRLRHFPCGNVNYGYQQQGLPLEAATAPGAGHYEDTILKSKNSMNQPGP

[7] = biological target: ALK tyrosine kinase receptor (Homo sapiens) (UniProt Q9UM73); conditions: at 1 µM
[8] = biological target: Tyrosine-protein kinase ABL2 (Homo sapiens) (UniProt P42684); conditions: at 0.1 µM
Tyrosine-protein kinase ABL2 (Homo sapiens), sequence (P42684 whole entry): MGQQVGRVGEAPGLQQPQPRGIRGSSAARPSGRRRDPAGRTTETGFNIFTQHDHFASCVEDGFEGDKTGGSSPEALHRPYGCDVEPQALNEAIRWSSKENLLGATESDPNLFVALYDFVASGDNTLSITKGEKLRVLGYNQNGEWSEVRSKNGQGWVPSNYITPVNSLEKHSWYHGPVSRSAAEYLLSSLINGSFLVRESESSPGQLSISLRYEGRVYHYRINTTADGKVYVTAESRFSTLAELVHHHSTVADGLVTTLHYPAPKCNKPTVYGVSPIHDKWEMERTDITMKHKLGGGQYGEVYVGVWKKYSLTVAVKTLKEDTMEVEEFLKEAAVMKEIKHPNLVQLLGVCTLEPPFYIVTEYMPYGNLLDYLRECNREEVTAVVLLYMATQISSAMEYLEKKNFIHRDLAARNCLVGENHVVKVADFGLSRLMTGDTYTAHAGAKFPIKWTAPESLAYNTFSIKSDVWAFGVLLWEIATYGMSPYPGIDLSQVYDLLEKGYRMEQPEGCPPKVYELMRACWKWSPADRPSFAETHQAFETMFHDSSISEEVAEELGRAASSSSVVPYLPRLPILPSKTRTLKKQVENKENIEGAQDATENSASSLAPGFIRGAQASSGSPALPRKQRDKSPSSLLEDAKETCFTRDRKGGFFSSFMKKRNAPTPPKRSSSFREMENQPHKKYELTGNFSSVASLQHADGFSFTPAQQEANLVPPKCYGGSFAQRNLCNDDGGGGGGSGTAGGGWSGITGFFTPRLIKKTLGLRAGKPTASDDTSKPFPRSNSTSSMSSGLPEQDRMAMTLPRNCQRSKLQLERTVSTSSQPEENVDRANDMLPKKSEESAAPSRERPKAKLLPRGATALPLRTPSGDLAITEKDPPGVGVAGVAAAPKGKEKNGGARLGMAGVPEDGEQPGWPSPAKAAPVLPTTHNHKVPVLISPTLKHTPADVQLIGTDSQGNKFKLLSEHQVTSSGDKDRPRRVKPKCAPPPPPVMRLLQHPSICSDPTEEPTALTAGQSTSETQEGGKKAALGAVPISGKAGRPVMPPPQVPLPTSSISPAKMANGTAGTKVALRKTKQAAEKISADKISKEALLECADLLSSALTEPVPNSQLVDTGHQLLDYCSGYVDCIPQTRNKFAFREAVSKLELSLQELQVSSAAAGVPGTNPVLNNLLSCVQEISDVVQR

[9] = biological target: Tyrosine-protein kinase ABL2 (Homo sapiens) (UniProt P42684); conditions: at 1 µM
[10] = biological target: Tyrosine-protein kinase receptor UFO (Homo sapiens) (UniProt P30530); conditions: at 0.1 µM
[11] = biological target: Tyrosine-protein kinase receptor UFO (Homo sapiens) (UniProt P30530); conditions: at 1 µM
[12] = biological target: Tyrosine-protein kinase Blk (Homo sapiens) (UniProt P51451); conditions: at 0.1 µM
Tyrosine-protein kinase Blk (Homo sapiens), sequence (P51451 2-505 limits assumed): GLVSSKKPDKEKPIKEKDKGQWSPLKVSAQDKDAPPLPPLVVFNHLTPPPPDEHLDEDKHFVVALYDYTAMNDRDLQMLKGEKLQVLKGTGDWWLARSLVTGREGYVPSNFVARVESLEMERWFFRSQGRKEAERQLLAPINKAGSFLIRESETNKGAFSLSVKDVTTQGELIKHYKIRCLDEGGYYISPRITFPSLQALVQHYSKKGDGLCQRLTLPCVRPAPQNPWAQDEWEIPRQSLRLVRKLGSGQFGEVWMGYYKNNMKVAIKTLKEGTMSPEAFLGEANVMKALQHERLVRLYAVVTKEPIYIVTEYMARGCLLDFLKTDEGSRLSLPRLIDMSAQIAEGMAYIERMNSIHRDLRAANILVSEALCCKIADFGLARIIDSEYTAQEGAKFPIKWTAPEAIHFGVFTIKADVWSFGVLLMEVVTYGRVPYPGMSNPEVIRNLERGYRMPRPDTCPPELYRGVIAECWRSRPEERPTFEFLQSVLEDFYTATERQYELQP

[13] = biological target: Tyrosine-protein kinase Blk (Homo sapiens) (UniProt P51451); conditions: at 1 µM
[14] = biological target: T1, Cytoplasmic tyrosine-protein kinase BMX (Homo sapiens) (UniProt P51813); conditions: at 0.1 µM
T1 sequence (whole entry): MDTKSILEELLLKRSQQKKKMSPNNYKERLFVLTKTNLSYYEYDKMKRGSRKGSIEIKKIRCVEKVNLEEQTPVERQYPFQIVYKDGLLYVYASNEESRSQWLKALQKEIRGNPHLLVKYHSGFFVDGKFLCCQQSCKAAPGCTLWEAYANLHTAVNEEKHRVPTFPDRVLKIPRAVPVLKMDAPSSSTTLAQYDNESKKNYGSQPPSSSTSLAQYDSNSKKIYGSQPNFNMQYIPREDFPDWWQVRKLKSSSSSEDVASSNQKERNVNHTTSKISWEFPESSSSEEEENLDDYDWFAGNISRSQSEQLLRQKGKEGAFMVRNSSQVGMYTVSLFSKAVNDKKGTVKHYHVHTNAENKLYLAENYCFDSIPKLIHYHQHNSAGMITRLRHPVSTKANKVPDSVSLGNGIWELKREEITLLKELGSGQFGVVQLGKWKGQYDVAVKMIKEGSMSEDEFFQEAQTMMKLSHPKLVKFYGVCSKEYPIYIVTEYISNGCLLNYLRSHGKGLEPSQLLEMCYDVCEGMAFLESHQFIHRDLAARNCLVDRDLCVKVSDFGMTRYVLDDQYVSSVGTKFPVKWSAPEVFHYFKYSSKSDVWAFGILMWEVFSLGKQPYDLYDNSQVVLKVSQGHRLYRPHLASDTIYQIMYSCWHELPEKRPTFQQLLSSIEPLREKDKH

[15] = biological target: T1, Cytoplasmic tyrosine-protein kinase BMX (Homo sapiens); conditions: at 1 µM
[16] = biological target: Protein-tyrosine kinase 6 (Homo sapiens) (UniProt Q13882); conditions: at 0.1 µM
Protein-tyrosine kinase 6 (Homo sapiens), sequence (Q13882 whole entry, looked up): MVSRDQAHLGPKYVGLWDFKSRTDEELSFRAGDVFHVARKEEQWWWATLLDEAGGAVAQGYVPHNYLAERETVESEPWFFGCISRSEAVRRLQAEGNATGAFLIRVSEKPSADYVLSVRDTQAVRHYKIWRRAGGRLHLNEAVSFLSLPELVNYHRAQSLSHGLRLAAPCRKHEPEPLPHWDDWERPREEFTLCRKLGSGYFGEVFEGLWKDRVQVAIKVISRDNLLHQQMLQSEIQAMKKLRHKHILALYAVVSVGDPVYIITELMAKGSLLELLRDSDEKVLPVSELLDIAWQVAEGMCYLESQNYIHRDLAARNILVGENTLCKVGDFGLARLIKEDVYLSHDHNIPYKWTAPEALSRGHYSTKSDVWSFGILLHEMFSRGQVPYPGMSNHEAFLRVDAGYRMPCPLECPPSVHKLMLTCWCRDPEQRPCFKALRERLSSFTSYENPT

[17] = biological target: Protein-tyrosine kinase 6 (Homo sapiens) (UniProt Q13882); conditions: at 1 µM
[18] = biological target: Tyrosine-protein kinase BTK (Homo sapiens) (UniProt Q06187); conditions: at 0.1 µM
Tyrosine-protein kinase BTK (Homo sapiens), sequence (Q06187 whole entry): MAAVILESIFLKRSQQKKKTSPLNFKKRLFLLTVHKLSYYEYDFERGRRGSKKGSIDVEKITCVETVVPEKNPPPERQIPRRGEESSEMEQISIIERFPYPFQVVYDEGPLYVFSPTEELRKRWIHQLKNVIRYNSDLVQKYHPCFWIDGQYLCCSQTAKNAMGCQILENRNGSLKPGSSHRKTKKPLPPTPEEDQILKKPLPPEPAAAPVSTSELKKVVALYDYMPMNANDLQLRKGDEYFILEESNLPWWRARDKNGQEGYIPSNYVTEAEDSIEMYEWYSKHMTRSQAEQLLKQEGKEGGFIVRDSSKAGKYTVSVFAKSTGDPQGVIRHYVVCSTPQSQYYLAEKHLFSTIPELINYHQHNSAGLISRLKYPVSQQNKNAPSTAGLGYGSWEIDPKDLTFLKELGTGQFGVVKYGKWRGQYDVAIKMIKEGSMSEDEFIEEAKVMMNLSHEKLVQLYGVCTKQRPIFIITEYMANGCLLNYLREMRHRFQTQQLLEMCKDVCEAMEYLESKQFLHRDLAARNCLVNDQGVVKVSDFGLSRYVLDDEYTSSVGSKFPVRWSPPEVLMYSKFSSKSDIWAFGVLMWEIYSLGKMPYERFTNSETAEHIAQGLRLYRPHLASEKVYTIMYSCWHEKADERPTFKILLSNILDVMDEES

[19] = biological target: Tyrosine-protein kinase BTK (Homo sapiens) (UniProt Q06187); conditions: at 1 µM
[20] = biological target: Tyrosine-protein kinase CSK (Homo sapiens) (UniProt P41240); conditions: at 0.1 µM;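 also: value given is the averaged percent inhibition of CSK kinase activity, from the GSK PKIS kinase inhibitor set screening panel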
Tyrosine-protein kinase CSK (Homo sapiens), sequence (P41240 2-450 limits assumed): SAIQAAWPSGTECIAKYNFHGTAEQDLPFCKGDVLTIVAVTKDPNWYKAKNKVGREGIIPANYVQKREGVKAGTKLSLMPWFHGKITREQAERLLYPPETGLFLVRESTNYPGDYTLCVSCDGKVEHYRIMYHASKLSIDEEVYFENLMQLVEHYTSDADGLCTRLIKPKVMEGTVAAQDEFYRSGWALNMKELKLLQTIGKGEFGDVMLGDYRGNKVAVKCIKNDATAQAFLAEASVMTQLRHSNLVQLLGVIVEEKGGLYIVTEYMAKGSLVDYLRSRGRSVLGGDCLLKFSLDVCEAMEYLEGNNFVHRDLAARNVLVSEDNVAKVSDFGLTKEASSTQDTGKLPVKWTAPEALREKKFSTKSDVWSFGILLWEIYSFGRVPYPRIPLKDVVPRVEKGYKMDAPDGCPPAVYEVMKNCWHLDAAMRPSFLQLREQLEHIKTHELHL

Structure (SMILES) | inhibition [1] | inhibition [2] | inhibition [3] | inhibition [4] | inhibition [5] | inhibition [6] | inhibition [7] | inhibition [8] | inhibition [9] | inhibition [10] | inhibition [11] | inhibition [12] | inhibition [13] | inhibition [14] | inhibition [15] | inhibition [16] | inhibition [17] | inhibition [18] | inhibition [19] | inhibition [20]
CC(C)=Cc1cccc2c1/C(=N/Nc1ccc(S(N)(=O)=O)cc1)C(=O)N2 | 18.2% | 4.12% | 21.9% | 2.44% | 12.7% | 2.57% | 10.4% | 3.09% | 14% | 1.02% | 5.18% | 3.01% | 31.1% | -0.19% | 6.64% | 1.35% | -1.64% | 1.86% | 3.95% | 0.6%
COc1cc2ncn(-c3cc(OCc4ccccc4C(F)(F)F)c(C(N)=O)s3)c2cc1OC | 14% | 5.48% | 19.4% | 2.17% | 17.9% | 0.14% | 5.04% | 2.15% | 13.2% | -8.08% | -1.95% | 1.67% | 17.8% | 4.67% | 8.1% | 3.25% | 5.16% | -3.7% | -1.82% | 3.11%
CS(=O)(=O)CCNCc1ccc(-c2ccc3ncnc(Nc4ccc(OCc5cccc(F)c5)c(C(F)(F)F)c4)c3c2)o1 | 4.21% | 4.9% | 2.89% | 2.03% | 2.75% | 1.6% | 2.6% | 4.19% | 4.05% | -5.05% | -5.02% | 2.7% | 3.9% | 3.53% | 3.77% | 4.08% | 5.42% | 0.73% | -0.77% | 2.85%
Cc1nnc(-c2ccc(C)c(-c3ccc(C(=O)Nc4cccc(C#N)c4)cc3)c2)o1 | 2.58% | 1.18% | 3.76% | 3.64% | 5.81% | 3.61% | 2.36% | 4.17% | 6.56% | -4.6% | – | 2.41% | 3.76% | 4.54% | 2.78% | 2.27% | 2.95% | -0.22% | 1.88% | 0.99%
CCn1c(-c2nonc2N)nc2cnc(Oc3cccc(NC(=O)c4ccc(OCCN5CCOCC5)cc4)c3)cc21 | 4.26% | 5.27% | 4.41% | 3.37% | 11.1% | 1.15% | 3.72% | 4.56% | 7.99% | -6.28% | -2.93% | 2.22% | 2.41% | 0.58% | 2.53% | 0.94% | 4.32% | -1.45% | -2.04% | 2.95%
Nc1nc(-c2ccccn2)c(-c2ccc3ncccc3n2)s1 | 3.65% | 3.71% | 3.66% | 5.61% | 12.5% | 1.41% | 4.86% | 3.71% | 8.87% | -2.51% | -4.26% | 2.58% | 1.8% | -0.49% | 3.73% | 2.76% | 7.02% | 1.06% | 0.04% | 9.09%
Cn1cc(C=C2C(=O)Nc3cccnc32)c2ccccc21 | 43.9% | 10.6% | 48.7% | 7.81% | 44.7% | 5.12% | 9.81% | 3.71% | 20.9% | -2.84% | 19.1% | – | – | 3.27% | 4.89% | 0.63% | 2.28% | 1.87% | 3.46% | 1.5%
COc1cc(C=NNc2ncnc3c2cnn3-c2ccccc2)ccc1O | 82.1% | 43.3% | 86.6% | 23.4% | 73.7% | 2.44% | 6.69% | 11.6% | 71.5% | -1.48% | 10.6% | 10.3% | 65.5% | 3.92% | 21.9% | 2.93% | 14.2% | 1.25% | 2.34% | 4.22%
CC(=O)Nc1cccc(C#Cc2cncnc2Nc2ccc(OCc3cccc(F)c3)c(Cl)c2)n1 | 2.23% | 2.32% | 1.84% | 1.24% | 4.88% | -2.16% | -2.6% | 0.55% | 3.74% | 7.46% | 1.38% | 1.94% | 1.82% | 1.43% | 0.97% | -2.54% | 1.12% | 0.29% | 0.86% | -1.09%
COc1cc2ncn(-c3cc(O[C@@H](C)c4ccccc4Cl)c(C(N)=O)s3)c2cc1OC | 13.5% | 6.04% | 25.9% | 7.09% | 28.4% | 3.25% | 6.34% | 3.24% | 11.4% | -8.48% | -5.82% | 11.1% | 51.2% | 2.71% | 6.64% | -0.13% | 7.91% | -0.58% | 1.4% | 1.7%
Cc1cccc(-c2n[nH]cc2-c2ccc3ncccc3n2)n1 | 2.07% | 3.03% | 25.9% | 5.29% | 37.2% | 2.05% | 0.57% | 3.75% | 8% | -0.81% | 0.83% | 1.31% | 3.22% | 3% | 0.92% | 0.3% | 2.48% | -0.91% | -1.51% | -1.25%
Nc1ncnc2occ(-c3ccc(NC(=O)Nc4cccc(C(F)(F)F)c4)cc3)c12 | 89.2% | 12.3% | 48.2% | 16.1% | 55.8% | 6.2% | 21.8% | 33.6% | 64.7% | – | 45.3% | 7.81% | 49.1% | 20.4% | 71.3% | 2.23% | 7.46% | 0.15% | 6.68% | 7.62%
Cc1ccc(C(=O)NC2CCCCC2)cc1-c1ccc(C(=O)NCC2CC2)cc1 | -0.78% | 1.39% | 2.22% | 4.64% | 6.52% | 2.91% | 4.07% | 4.04% | 8.56% | 0.41% | 3.11% | 2.04% | 3.76% | 2.45% | 4.53% | 1.79% | 3.75% | 1.78% | 3.37% | 2.72%
Fc1cccc(COc2ccc(Nc3ncnc4cc(-c5ccc[nH]5)sc34)cc2Cl)c1 | 5.41% | 3.92% | 8.02% | 0.53% | 10.7% | -2.31% | 2.96% | 3.02% | 9.41% | -2.49% | -0.12% | -2.62% | 0.69% | 2.13% | 1.82% | 1.55% | 6.36% | -5.43% | -4.27% | 2.68%
